The panel holds about 83,000 compounds, 20% with a hit somewhere; the sample as a whole holds those more often.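 Single-dose data. Exposure time 48 hours. Values below 10 considered active.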 A number with no mark means an inactive call. Calls of active or inactive are those of the source.
Legend:
Test in all cases: NCI-60 one-dose screen, 48 h (100 = growth as untreated, 0 = no growth, -100 = all killed)
Conditions in all cases: 10 µM unless noted
K-562 leukemia = test system: K-562 leukemia
MALME-3M melanoma = test system: MALME-3M melanoma
MDA-MB-231 breast = test system: MDA-MB-231 breast
RXF 393 renal = test system: RXF 393 renal
SF-268 CNS = test system: SF-268 CNS
SF-295 CNS = test system: SF-295 CNS
SF-539 CNS = test system: SF-539 CNS
UACC-257 melanoma = test system: UACC-257 melanoma
M14 melanoma = test system: M14 melanoma
HCT-15 colon = test system: HCT-15 colon

| SMILES | growth (K-562 leukemia) | growth (MALME-3M melanoma) | growth (MDA-MB-231 breast) | growth (RXF 393 renal) | growth (SF-268 CNS) | growth (SF-295 CNS) | growth (SF-539 CNS) | growth (UACC-257 melanoma) | growth (M14 melanoma) | growth (HCT-15 colon) |
| --- | --- | --- | --- | --- | --- | --- | --- | --- | --- | --- |
| CC(C)c1nc(N(C)S(C)(=O)=O)nc(-c2ccc(F)cc2)c1/C=C/[C@@H](O)C[C@@H](O)CC(=O)O | 130% | 104% | 63.7% | 105% | 77.5% | 100% | 97.6% | 103% | 104% | 95.2% |
| O=C1C[C@@H]2/C(=C(O)\C=C\c3ccccc3)C(=O)C=C[C@@H]2O1 | 14.3% | -35.1% (active) | -45.7% (active) | -92.9% (active) | 11.6% | 71.2% | -43.3% (active) | -43.4% (active) | -65.9% (active) | -7.83% (active) |
| O=C(NN(C(=O)c1ccccc1)c1cccs1)c1ccccc1 | 109% | 97.3% | 93.4% | 115% | 112% | 116% | 110% | 139% | 101% | 101% |
| COc1ccc2c3c(c(OCCCN(C)C)nc2c1)-c1ccc(Cl)cc1C3=O | -59% (active) | -57.5% (active) | -62.3% (active) | -91.9% (active) | 43.9% | 86% | 13.9% | 86.9% | -59.2% (active) | -89.4% (active) |
| N#CCCCCCn1c2ccccc2c2c3c(c4c5ccccc5[nH]c4c21)C(=O)N(O)C3=O | 6.27% (active) | -34.6% (active) | 16.1% | -30.7% (active) | 11.3% | -17.2% (active) | -95.4% (active) | 20.5% | 11.9% | 15.9% |
| Nc1ncc(-c2cnn(C3CCNCC3)c2)cc1-c1nc2cc(Cl)ccc2o1 | -100% (active) | -92.5% (active) | -91.7% (active) | -96.4% (active) | -83.4% (active) | -78.7% (active) | -100% (active) | -93.3% (active) | -100% (active) | -84.9% (active) |
| COC1=CC(c2ccc[nH]2)=N/C1=C\c1[nH]c(C)c(C(=O)CCC(=O)Oc2ccc3c(c2)CCC2C3CC[C@]3(C)C(=O)CC[C@@H]23)c1C (stereo not given in full) | 39.2% | 103% | 1.14% (active) | 93.1% | 52.6% | 86.4% | 83.7% | 106% | 104% | 45.6% |
| C/C(=N\N1CC(=O)NC1=O)c1ccc([N+](=O)[O-])o1 | 90.6% | 114% | 106% | 128% | 84.7% | 104% | 108% | 81.9% | 103% | 115% |
| C=C(C[C@](O)(C(=O)/C=C/c1ccc(Cl)cc1)C(=O)OC)c1ccccc1 | 50.7% | 95.7% | 71% | 52.5% | 87.4% | 98.9% | 75.8% | 91.7% | 84.1% | 3.71% (active) |
| O=C(/C=C/c1cc2ccccc2[nH]c1=O)c1ccc(O)cc1 | 5.94% (active) | 83.7% | 59.5% | 0.37% (active) | 20.4% | 54% | 23.3% | 92.6% | 76% | 35.2% |
| O=C(OC[C@H]1O[C@H](OC(=O)c2cc(O)c(O)c(OC(=O)c3cc(O)c(O)c(O)c3)c2)[C@H](OC(=O)c2cc(O)c(O)c(OC(=O)c3cc(O)c(O)c(O)c3)c2)[C@@H](OC(=O)c2cc(O)c(O)c(OC(=O)c3cc(O)c(O)c(O)c3)c2)[C@@H]1OC(=O)c1cc(O)c(O)c(OC(=O)c2cc(O)c(O)c(O)c2)c1)c1cc(O)c(O)c(OC(=O)c2cc(O)c(O)c(O)c2)c1 | 31.5% | 49% | 23.5% | -12.7% (active) | 27.2% | 9.95% (active) | 29.3% | 60.2% | 17.6% | 28.6% |

From PubChem BioAssay (NCI)
